Our source for the Potency and activity change, negative = cytotoxicity values is PubChem BioAssay (NCATS).

Results filed as inconclusive are left out. A call without a number means that no potency is given here. A number with no mark means an inactive call. Activity calls are given as the source filed them. Calls come from the whole dose curve; as a rule, active = well fitted cell-killing curve with a large enough effect; inconclusive = small, poorly fitted or top-dose-only effect, or effect the other way; inactive = flat fitted curve, though single readings scatter.

In this assay the test system is CASKI. In words: Primary qHTS to identify gynecologic anti-cancer compounds using libraries of approved drugs and bioactive compounds (AID 1345084). Note: nearly all actives have a fitted effect of over 55% in size. The note with it: Gynecologic cancer cell panel viability, ATPlite luminescence, 48 h; series mostly up to 57.5 µM. The procedure, abridged:
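Five-point cytotoxicity, 48 h drug exposure at 37 C, 5% CO2, on cells seeded 16 h beforehand. ATP content read by ATPlite luminescence.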
Background: qHTS replaces the single test concentration by a dilution series.
For `CCCCc1nc(Cl)c(CO)n1Cc1ccc(-c2ccccc2-c2nn[nH]n2)cc1`, the Potency result is “inactive”.
The same measure, in the same setting: as for `CCN1CCN(c2cc3c(cc2F)c(=O)c(C(=O)O)cn3C2CC2)CC1`, the entry is “inactive”.
As to `OC[C@@H](O)[C@@H](O[C@@H]1O[C@H](CO)[C@H](O)[C@H](O)[C@H]1O)[C@H](O)[C@@H](O)CO`, the Potency result was “inactive”.
On to `CC(=O)OCC(=O)[C@@]1(O)CC[C@H]2[C@@H]3CCC4=CC(=O)C=C[C@]4(C)[C@H]3[C@@H](O)C[C@@]21C`, for which the Potency result was “inactive”.
On the same count and under the same terms, the entry for `C#C[C@]1(OC(C)=O)CC[C@H]2[C@@H]3CCC4=C[C@@H](OC(C)=O)CC[C@@H]4[C@H]3CC[C@@]21C` is “inactive”; for `C/C=C/c1ccc(OC)cc1` it is “inactive”.
On the same count and under the same terms, as for `Nc1ccn([C@@H]2O[C@H](CO)[C@@H](O)C2(F)F)c(=O)n1`, the entry is “inactive”; as for `CC(=O)OCC(=O)[C@@]12OC(C)(C)O[C@@H]1C[C@H]1[C@@H]3C[C@H](F)C4=CC(=O)C=C[C@]4(C)[C@@]3(F)[C@@H](O)C[C@@]12C`, “inactive”; as for `CCCCCCCCCCCCCCCCOP(=O)([O-])OCC[N+](C)(C)C`, “inactive”.
Same read-out and setting: the entry for `CCN(CC)CCNC(=O)COc1ccc(Cl)cc1` is “inactive”; for `CCN(CC)C(=O)N1CCN(C)CC1` it is “inactive”.
For the compound `Nc1ccc(/C=C/c2ccc(N)cc2S(=O)(=O)O)c(S(=O)(=O)O)c1`, the activity change, negative = cytotoxicity is -23.3% [at 0.462 µM].
For the compound `CC(O)C(=O)O` (stereo not given), the Potency entry was “inactive”.
Still for that read-out and setting: the entry for `CC(CCc1ccccc1)NCC(O)c1ccc(O)c(C(N)=O)c1` (stereo not given) is “inactive”.
On to `c1ccc(-c2ccc(C(c3ccccc3)n3ccnc3)cc2)cc1` (stereo not given), for which the Potency entry is “inactive”.
Still for that read-out and setting: the entry for `O=C1OC(c2ccc(O)cc2)(c2ccc(O)cc2)c2ccccc21` is “inactive”; for `C[C@H]1[C@H](NC(=O)/C(=N/OC(C)(C)C(=O)O)c2csc(N)n2)C(=O)N1S(=O)(=O)O` (stereo in doubt) it is “inactive”.
Regarding `Cc1c(C(N)=O)cc([N+](=O)[O-])cc1[N+](=O)[O-]`, the Potency entry is “inactive”.
The same measure, in the same setting: as for `CN1C(CCl)Nc2cc(Cl)c(S(N)(=O)=O)cc2S1(=O)=O` (stereo not given), the entry is “inactive”; as for `O=C(OCCOCCO)c1ccccc1Nc1cccc(C(F)(F)F)c1`, “inactive”.
Turning to `Oc1c(Cl)cc(Cl)cc1Sc1cc(Cl)cc(Cl)c1O`, the Potency result is “inactive”.
For `CC(Cc1ccccc1)(NC(=O)CN)c1ccccc1` (stereo not given), the Potency result was “inactive”.
The same measure, in the same setting: as for `COc1cc(C(=S)N2CCOCC2)cc(OC)c1OC`, the entry is “inactive”.
As for `CCN1CCCC1=O`, the Potency result is “inactive”.
Take `NC(=O)c1cc[n+](CC2=C(C(=O)[O-])N3C(=O)[C@@H](NC(=O)Cc4cccs4)[C@H]3SC2)cc1`: the Potency entry was “inactive”.
For the compound `CC(C)(Oc1ccc(Cl)cc1)C(=O)O`, the Potency result was “inactive”.
With `CCOC(=O)n1ccn(C)c1=S`, the Potency result was “inactive”.
On the same count and under the same terms, as for `C[C@]12CC[C@@H]3c4ccc(O)cc4CC[C@H]3[C@@H]1C[C@@H](O)[C@@H]2O`, the entry is “inactive”.
Same read-out and setting: the entry for `COc1cccc(OC)c1C(=O)N[C@@H]1C(=O)N2[C@@H]1SC(C)(C)[C@@H]2C(=O)O` is “inactive”; for `O=C(O)CCCCC(=O)O` it is “inactive”.
